# Data reported in PubChem BioAssay (EPA / NIEHS).
# Results filed as inconclusive are left out. Activity calls are given as the source filed them. The calls were made as follows: active = hit-call score of the fitted dose curve at least 0.9, where 1 is the maximum; inconclusive = response in the unintended direction; inactive = score below 0.9.
# Assays:
# [1] = TOX21_p53_BLA_p5_viability: Viability Assessment in the Tox21 HCT-116 p53 Agonism Beta-lactamase Assay, Phase 5 (AID 2283600)
# Outline: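 ATP luminescence (CellTiter-Glo, 30 min, RT) served as the viability read-out, with loss of signal indicating cytotoxicity. Compounds in DMSO were pinned at a 217-fold dilution onto 4000 cells/well and incubated 16 h, 37C.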
# [2] = target: Cellular tumor antigen p53 (Homo sapiens) (UniProt P04637); assay: TOX21_p53_BLA_p4_ratio: Tox21 HCT-116 p53 Agonism Beta-lactamase Assay, Ratio, Phase 4 (AID 2283601)
# Outline: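 HCT116 cells carrying an inducible beta-lactamase reporter were plated at 4000 cells/well, rested 5 h, then exposed to compounds in DMSO (217-fold dilution) for 16 h at 37C. CCF4-AM substrate was loaded 2 h at room temperature; 460/530 nm emission ratio scored gain-of-signal versus DMSO.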
# [3] = Tanguay_ZF_120hpf_MORT_legacy: (Legacy) Oregon State University Tanguay Lab 120 Hour Post-fertilization zebrafish Assay for Mortality (AID 2283633);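 as to AC50: fitted as increase in binary mortality versus DMSO negative control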
# Outline: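 Brightfield scoring of embryo death (binary) at 24 and 120 hpf; static exposure 6–120 hpf, 28C, sealed and foil-covered. Pronase-dechorionated 5D wild-type larvae, single embryo per well. DMSO 0.64% v/v; trimethyltin chloride 5uM positive control.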
# [4] = Tanguay_ZF_120hpf_YSE_legacy: (Legacy) Oregon State University Tanguay Lab 120 Hour Post-fertilization zebrafish Assay for Yolk Sac Edema (AID 2283634);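 as to AC50: actives raise the incidence of yolk sac edema above the DMSO baseline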
# Outline: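 Binary brightfield scoring of yolk sac edema at 120 hpf; DMSO baseline, gain-of-signal fitting. Dechorionated 5D larvae, one per well, static exposure 6–120 hpf, 28C, 0.64% DMSO. Dead embryos not scored.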
# [5] = Tanguay_ZF_120hpf_AXIS_legacy: (Legacy) Oregon State University Tanguay Lab 120 Hour Post-fertilization zebrafish Assay for Body Axis Malformation (AID 2283635);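 as to AC50: potency for an increased fraction of larvae scored with body axis malformation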
# Outline: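 Embryos: 5D wild-type, pronase-dechorionated 4 hpf; static exposure 6–120 hpf, 28C, sealed, dark, 1 embryo/well, 0.64% DMSO. 120 hpf axis malformation scored present/absent; dead embryos excluded. Analysed as gain of signal vs DMSO.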
# [6] = Tanguay_ZF_120hpf_EYE_legacy: (Legacy) Oregon State University Tanguay Lab 120 Hour Post-fertilization zebrafish Assay for Eye Malformation (AID 2283636);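 also: binary presence or absence of eye malformation scored by brightfield in 120 hpf larvae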
# Outline: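 Static waterborne exposure of dechorionated zebrafish embryos (strain Tropical 5D), 6 to 120 hpf, sealed plates at 28C, 0.64% DMSO vehicle. Eye malformation is scored as a binary endpoint, with gain of signal analysed relative to DMSO.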
# [7] = Tanguay_ZF_120hpf_SNOU_legacy: (Legacy) Oregon State University Tanguay Lab 120 Hour Post-fertilization zebrafish Assay for Snout Malformation (AID 2283637)
# Outline: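 Dechorionated zebrafish, individually housed from 6 hpf in covered, sealed wells at 28C with 0.64% DMSO vehicle, were examined at 120 hpf for snout malformation. Responses were binary and analysed positive-direction relative to DMSO.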
# [8] = Tanguay_ZF_120hpf_JAW_legacy: (Legacy) Oregon State University Tanguay Lab 120 Hour Post-fertilization zebrafish Assay for Jaw Malformation (AID 2283638);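 as to AC50: active means more embryos with jaw malformation than DMSO controls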
# Outline: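 Binary jaw-malformation calls at 120 hpf by brightfield imaging; DMSO (0.64% v/v) = baseline. Embryos: 5D wild-type, pronase-dechorionated, one per well from 6 hpf, static exposure, 28C, sealed, dark.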
# Chain of Cellular tumor antigen p53 (Homo sapiens) (P04637 whole entry, looked up): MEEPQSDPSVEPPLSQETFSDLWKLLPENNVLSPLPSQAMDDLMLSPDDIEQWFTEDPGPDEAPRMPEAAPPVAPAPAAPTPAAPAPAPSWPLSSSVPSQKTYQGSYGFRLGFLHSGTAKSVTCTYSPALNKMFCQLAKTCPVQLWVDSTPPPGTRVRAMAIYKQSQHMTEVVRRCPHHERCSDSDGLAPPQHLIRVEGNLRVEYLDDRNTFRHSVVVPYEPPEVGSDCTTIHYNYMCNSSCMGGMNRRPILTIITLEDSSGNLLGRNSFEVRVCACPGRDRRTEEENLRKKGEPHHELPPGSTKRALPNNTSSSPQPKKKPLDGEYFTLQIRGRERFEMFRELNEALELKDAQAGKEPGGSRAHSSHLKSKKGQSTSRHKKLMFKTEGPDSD
smiles,measurement,setting,value
CC1=NNC(=O)N(/N=C/c2cccnc2)C1,outcome,[1],inactive
same,outcome,[2],inactive
same,outcome,[3],inactive
same,outcome,[4],inactive
same,outcome,[5],inactive
same,outcome,[6],inactive
same,outcome,[7],inactive
same,outcome,[8],inactive
CCCOc1nn(C(=O)NS(=O)(=O)c2ccccc2C(=O)OC)c(=O)n1C,outcome,[2],inactive
same,outcome,[3],inactive
same,outcome,[4],inactive
same,outcome,[6],inactive
same,outcome,[7],inactive
same,outcome,[8],inactive
CCOP(=S)(OCC)Oc1ccc([N+](=O)[O-])cc1,outcome,[3],inactive
same,outcome,[4],inactive
same,outcome,[5],inactive
same,outcome,[6],inactive
same,outcome,[7],inactive
same,outcome,[8],inactive
CCc1cccc(CC)c1N(COC)C(=O)CCl,AC50,[3],13.4 µM (active)
same,outcome,[4],inactive
same,outcome,[5],inactive
same,outcome,[6],inactive
same,outcome,[7],inactive
same,outcome,[8],inactive
COP(=O)(OC)OC(Br)C(Cl)(Cl)Br (stereo not given),outcome,[3],inactive
same,outcome,[4],inactive
same,outcome,[5],inactive
same,outcome,[6],inactive
same,outcome,[7],inactive
same,outcome,[8],inactive
C[N+]1(C)CCCCC1,outcome,[2],inactive
same,outcome,[3],inactive
same,outcome,[4],inactive
same,outcome,[5],inactive
same,outcome,[6],inactive
same,outcome,[7],inactive
same,outcome,[8],inactive
O=c1ccc(=O)[nH][nH]1,outcome,[1],inactive
same,outcome,[2],inactive
same,outcome,[3],inactive
same,AC50,[4],25.4 µM (active)
same,AC50,[5],51.7 µM (active)
same,outcome,[6],inactive
same,outcome,[8],inactive
CCCCOC(=O)[C@@H](C)Oc1ccc(Oc2ccc(C#N)cc2F)cc1,outcome,[2],inactive
same,outcome,[3],inactive
same,outcome,[4],inactive
same,outcome,[5],inactive
same,outcome,[6],inactive
same,outcome,[7],inactive
same,outcome,[8],inactive
C#CCC1=C(C)C(OC(=O)C2C(C=C(C)C)C2(C)C)CC1=O (stereo not given),outcome,[1],inactive
same,outcome,[2],inactive
same,outcome,[3],inactive
same,outcome,[4],inactive
same,outcome,[6],inactive
same,outcome,[7],inactive
same,outcome,[8],inactive
COc1cccc(C(=O)NN(C(=O)c2cc(C)cc(C)c2)C(C)(C)C)c1C,outcome,[1],inactive
same,outcome,[2],inactive
same,outcome,[3],inactive
same,outcome,[4],inactive
same,outcome,[5],inactive
same,outcome,[6],inactive
same,outcome,[7],inactive
same,outcome,[8],inactive
O=C(O)c1cc(Oc2ccc(C(F)(F)F)cc2Cl)ccc1[N+](=O)[O-],outcome,[3],inactive
same,outcome,[4],inactive
same,outcome,[5],inactive
same,outcome,[6],inactive
same,outcome,[7],inactive
same,outcome,[8],inactive
CSc1nc(NC(C)C)nc(NC(C)C)n1,outcome,[1],inactive
same,outcome,[3],inactive
same,outcome,[4],inactive
same,outcome,[5],inactive
same,outcome,[6],inactive
same,outcome,[7],inactive
same,outcome,[8],inactive
CCOP(=O)(OCC)Oc1cc(C)nc(C(C)C)n1,outcome,[1],inactive
same,outcome,[3],inactive
same,outcome,[4],inactive
same,outcome,[5],inactive
same,outcome,[6],inactive
same,outcome,[7],inactive
same,outcome,[8],inactive
CCOP(=S)(OCC)OC(Cl)C(Cl)(Cl)Cl (stereo not given),outcome,[1],inactive
same,outcome,[2],inactive
same,outcome,[3],inactive
same,outcome,[4],inactive
same,outcome,[5],inactive
same,outcome,[6],inactive
same,outcome,[7],inactive
same,outcome,[8],inactive
S=C1NCCN1,outcome,[1],inactive
same,outcome,[2],inactive
same,outcome,[4],inactive
same,outcome,[5],inactive
same,outcome,[6],inactive
same,outcome,[7],inactive
CCOP(=O)(SC(C)CC)N1CCSC1=O (stereo not given),outcome,[3],inactive
same,outcome,[4],inactive
same,outcome,[5],inactive
same,outcome,[6],inactive
same,outcome,[7],inactive
same,outcome,[8],inactive
Nc1c(Cl)cc([N+](=O)[O-])cc1Cl,AC50,[4],33 µM (active)
same,AC50,[5],40.4 µM (active)
same,AC50,[6],9.62 µM (active)
same,AC50,[7],31.1 µM (active)
same,AC50,[8],31.4 µM (active)
C=C(C)[C@H]1Cc2c(ccc3c2O[C@@H]2COc4cc(OC)c(OC)cc4[C@@H]2C3=O)O1,AC50,[3],0.347 µM (active)
same,outcome,[4],inactive
same,outcome,[5],inactive
same,outcome,[6],inactive
same,outcome,[7],inactive
same,outcome,[8],inactive
CCC(CC)Nc1c([N+](=O)[O-])cc(C)c(C)c1[N+](=O)[O-],outcome,[1],inactive
same,outcome,[2],inactive
same,outcome,[3],inactive
same,outcome,[4],inactive
same,outcome,[5],inactive
same,outcome,[6],inactive
same,outcome,[7],inactive
same,outcome,[8],inactive
CC(C)=CC1C(C(=O)OCN2C(=O)C3=C(CCCC3)C2=O)C1(C)C (stereo not given),outcome,[1],inactive
same,outcome,[2],inactive
same,outcome,[3],inactive
same,outcome,[4],inactive
same,outcome,[5],inactive
same,outcome,[6],inactive
same,outcome,[7],inactive
same,outcome,[8],inactive
